14 compounds from PubChem BioAssay (NCATS) can be followed below.

SMILES strings stand for the structures. Several values for one entry are separate records, joined by “and”; a condition that tells them apart may be missing. Equal values may be shown once. Results filed as inconclusive are left out. A structure can be active in one record and inactive in another. Unmarked numbers belong to inactive results. Activity calls are given as the source filed them. The call rests on the fitted dose curve; in most records, active means well fitted inhibition curve with a large enough effect; inconclusive means small, poorly fitted or top-dose-only effect; inactive means flat fitted curve, though single readings scatter.

One test relates to TAB165. The experiment in a line: qHTS profiling for inhibitors of Plasmodium falciparum proliferation (AID 504749). Further: potency means the concentration at half of the fitted maximal effect. The following applies: P. falciparum in erythrocytes, SYBR Green DNA, 72 h; series mostly up to 28.7 µM. In short, it runs like this:
(§1)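 In a 72 h erythrocytic culture (37 C, humidified, 5% CO2) at 2.5% hematocrit and 0.3% starting parasitemia, compounds were tested; SYBR Green I in detergent lysis buffer stained parasite DNA overnight.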

The test system of a further test is W2. Described as above. The settings on record: P. falciparum in erythrocytes, SYBR Green DNA, 72 h; series mostly up to 28.7 µM. In outline:
as §1

In another test the test system is CRL-7250. The experiment in a line: Cytotoxic Profiling of Annotated Libraries Using Quantitative High-Throughput Screening (AID 1296008). Further: potency means the concentration at half of the fitted maximal effect. On max response: on the % scale 0 is the no-effect control and ±100 the full control effect. The settings on record: Five cell lines viability, CellTiter-Glo ATP luminescence, 48-72 h; max response: active compounds read low. In short, it runs like this:
(§2)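 Cytotoxicity was measured as CellTiter-Glo ATP luminescence, read after 10 min at room temperature. Compound treatment of the cells lasted 48 or 72 hr at 37 degrees Celsius in a qHTS format.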
Background: In ATP-based viability assays light output follows the ATP content of the culture.

A further test deals with HEK293. Described as above. The following applies: Five cell lines viability, CellTiter-Glo ATP luminescence, 48-72 h; max response: active compounds read low. In short, it runs like this: as §2
Test [1] relates to HaCat. Described as above. The following applies: Five cell lines viability, CellTiter-Glo ATP luminescence, 48-72 h; max response: active compounds read low. In short, it runs like this: as §2
In a further test the test system is KB-3-1. The test is described as above. The following applies: Five cell lines viability, CellTiter-Glo ATP luminescence, 48-72 h; max response: active compounds read low. In outline:
as §2

In the next test the test system is NIH3T3. Described as above. The settings on record: Five cell lines viability, CellTiter-Glo ATP luminescence, 48-72 h; max response: active compounds read low. In outline:
as §2

In test [2] the test system is HACAT. Briefly: qHTS assay to identify novel small-molecules to repurpose for Merkel cell carcinoma treatment (AID 1296009). The following applies: MCC and control cell lines, CellTiter-Glo viability, 72 h. In short, it runs like this:
(§3)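 Cell viability measured by CellTiter-Glo following 72 hr compound treatment at 37 degree celsius, with NPC and MIPE libraries tested in 8- and 11-point concentration series.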

A further test has as its system HEK293T. The test is described as above. The settings on record: MCC and control cell lines, CellTiter-Glo viability, 72 h; at 44.8 µM (top of the series). In short, it runs like this: as §3
A further test deals with MCC-13. Described as above. The settings on record: MCC and control cell lines, CellTiter-Glo viability, 72 h; series mostly up to 46 µM. In short, it runs like this:
as §3

[3] abbreviates: at 44.8 µM (top of the series) unless noted.
Further: nearly all actives have a fitted effect of over 60% in size.

As for `CCc1ccc(CCOc2ccc(CC3SC(=O)NC3=O)cc2)nc1` (stereo not given), the Potency result with TAB165, in the test on W2 and in the test on MCC-13 was “inactive” throughout. Further, the max response with CRL-7250 is -4.18% and 2.83%; in the test on HEK293, -6.03%; in the test with KB-3-1, -8.26% and 7.14%; with NIH3T3, 0.801%. Besides, the compound was classed as inactive in the test on HEK293, with HaCat [1], with NIH3T3, in the test with HACAT [2] (setting [3]) and in the test with HEK293T.

Consider `O=C1CCCC2=C1C(c1[nH]ncc1Cl)N=C(Nc1nc3ccccc3o1)N2` (stereo not given), for which the max response was 2.7% in the test on CRL-7250, -0.0608% in the test on HaCat [1], 5.25% in the test on KB-3-1 and -1.09% in the test with NIH3T3. For the same compound, the outcome with CRL-7250, in the test on HaCat [1], in the test with KB-3-1, in the test on NIH3T3 and in the test with HACAT [2] (setting [3]) was inactive. Moreover, the Potency result in the test with MCC-13 is “inactive”.

Take `N=c1nc(N2CCCCC2)cc(N)n1O`: the Potency entry in the test with TAB165, in the test on W2 and in the test with MCC-13 was “inactive” in each case. The max response in the test on CRL-7250 is -9.52% and -1.74%; with HEK293, 3.36%; in the test with NIH3T3 it was 3.13%. The call in the test on HEK293, in the test with NIH3T3, in the test on HACAT [2] (setting [3]) and in the test on HEK293T was inactive.

For the compound `NS(=O)(=O)c1cc2c(cc1Cl)NC=NS2(=O)=O`, the Potency entry in the test with W2 and in the test with MCC-13 was “inactive” in each case. Also, the max response is -0.778% and -4.67% with CRL-7250; -4.01% and 0.386% in the test on HEK293; -11.6% in the test with HaCat [1]; -5.96% in the test on KB-3-1; 3.94% with NIH3T3. In addition, the compound was called inactive with HaCat [1], with KB-3-1, in the test with NIH3T3 and in the test on HACAT [2] (setting [3]).

For `CC(C)NCC(O)COc1ccc(COCCOC(C)C)cc1` (stereo not given), the Potency entry in the test on TAB165, in the test on W2 and in the test with MCC-13 was “inactive” throughout. For the same compound, the max response is -5.09% in the test on CRL-7250; 4.07% and -17.2% in the test on HEK293; -3.77% in the test with HaCat [1]; 14.8% and -14.7% and -10.9% with KB-3-1; 4.85% with NIH3T3. Also, the result in the test on CRL-7250, in the test on HaCat [1], in the test with NIH3T3 and with HACAT [2] (setting [3]) was inactive.

As to `CC(=O)Oc1ccccc1C(=O)O`, the Potency entry in the test with TAB165, with W2 and in the test with MCC-13 was “inactive” each time. Moreover, the max response in the test on CRL-7250 is 0.351% and -4.5%; with HEK293 it was 1.6%; in the test with KB-3-1, -12% and 2.14%; in the test with NIH3T3, 0.988% and 3.48%. Besides, the compound was classed as inactive in the test on HEK293, in the test with HaCat [1], with HACAT [2] (setting [3]) and with HEK293T.

For the compound `c1ccc([C@H]2CN3CCSC3=N2)cc1`, the max response in the test on CRL-7250 was -3.88% and 4.82%; in the test on HEK293 it was -11.1%; in the test on KB-3-1 it was -2.88% and 1.89%; in the test with NIH3T3 it was 1.43% and 2.53%. The outcome with HEK293, in the test on HACAT [2] (setting [3]) and in the test with HEK293T was inactive. For the same compound, in the test on MCC-13, the Potency entry is “inactive”.

For the compound `CCOC(=O)C1=C[C@]2(CC)CCCN3CCc4c(n1c1ccccc41)[C@@H]32`, in the test on TAB165, the Potency was 12.6 µM (active). Also, the max response with CRL-7250 was 1.21%; with HaCat [1], -26.7% and -18%; with KB-3-1 it was 2.59% and -10.9%; with NIH3T3, -12.6%. In the test with CRL-7250, the call was inactive. The Potency result in the test with MCC-13 is “inactive”.

On to `CCCCNc1cc(C(=O)O)cc(S(N)(=O)=O)c1Oc1ccccc1`, for which the Potency result in the test on TAB165, with W2 and in the test with MCC-13 was “inactive” throughout. In addition, the max response with CRL-7250 is 0.377%; in the test with HEK293 it was 2.91%; with HaCat [1], 2.18%; in the test on KB-3-1, -8.24% and 0.128%; in the test on NIH3T3, 1.18%. The outcome in the test with CRL-7250, in the test with HEK293, in the test on HaCat [1], in the test on NIH3T3, in the test on HACAT [2] (setting [3]) and with HEK293T was inactive.

Take `C[C@@H]1CN(Cc2ccc(F)cc2)[C@@H](C)CN1C(=O)c1cc2c(C(=O)C(=O)N(C)C)cn(C)c2cc1Cl`: the max response was 4.08% with CRL-7250; 6.97% and -3.16% in the test with KB-3-1; 1.1% in the test with NIH3T3. Moreover, the compound was classed as inactive with CRL-7250, in the test with NIH3T3 and with HACAT [2] (setting [3]). Moreover, the Potency entry in the test on MCC-13 was “inactive”.

For `CCN(CC)CCCC(C)Nc1ccnc2cc(Cl)ccc12` (stereo not given), the max response is 3.49% with CRL-7250; -0.795% and 2.69% with KB-3-1; -0.66% with NIH3T3. The compound was classed as inactive with CRL-7250, in the test with HEK293, with HaCat [1], in the test on KB-3-1, in the test with NIH3T3 and in the test on HACAT [2] (at 9.27 µM (top of the series)). In addition, the compound was called inactive with HACAT [2] (at 17.4 µM (top of the series)), in the test with HACAT [2] (at 44.8 µM (top of the series)) and in the test with HEK293T. Moreover, in the test with MCC-13, the Potency entry is “inactive”.

On to `COc1cc(F)c(F)c(Nc2ccc(I)cc2F)c1NS(=O)(=O)C1(C[C@H](O)CO)CC1`, for which, in the test with CRL-7250, the Potency is 5.8 µM (active) and the max response was -24.3%. Also, in the test on KB-3-1, the compound was called inactive. For the same compound, in the test on NIH3T3, the max response was -9.12%. Moreover, in the test with MCC-13, the Potency entry is “inactive”.

Take `O=c1n(CCCN2CCN(c3cccc(Cl)c3)CC2)nc2ccccn12`: the Potency result with TAB165, in the test on W2 and in the test on MCC-13 was “inactive” each time. In addition, the max response is -10.4% in the test with CRL-7250; 2.07% and 1.71% with HEK293; -8.88% with HaCat [1]; -0.946% and 1.57% in the test on KB-3-1; 3.22% and 3% in the test with NIH3T3. In addition, the outcome in the test on CRL-7250, in the test with HaCat [1] and in the test with HACAT [2] (setting [3]) was inactive.

`Cc1cn[nH]c1`: the Potency result in the test with TAB165, with W2 and in the test with MCC-13 was “inactive” each time. The Potency in the test on CRL-7250 was 5.26 µM (active); with HEK293, 4.69 µM (active). For the same compound, the max response in the test on CRL-7250 is -13.4%; in the test on HaCat [1], -8.18%; in the test on KB-3-1, 12.8%; in the test with NIH3T3, 3%. Further, the call with HEK293, in the test on HaCat [1], with KB-3-1, in the test with HACAT [2] (setting [3]) and with HEK293T was inactive.
